Test results: PubChem BioAssay AID1851 (National Center for Advancing Translational Sciences (NCATS), 2009)
Out of some 16,000 compounds screened, about 5,700 (36%) were called active. Not shown: some 24% with an inconclusive outcome. The list shows a part of the results. A number with no mark means an inactive call. The call rests on the fitted dose curve; in most records, active means well fitted curve in the direction sought with a large enough effect; inconclusive means small, poorly fitted or top-dose-only effect, or effect the other way; inactive means no such curve, though single readings can be large or run the other way.

molecular target: Cytochrome P450 1A2 (Homo sapiens) (UniProt P05177); test: Cytochrome panel assay with activity outcomes; details: recombinant CYP, pro-luciferin dealkylation, luminescence, p450-cyp1a2; series mostly up to 57.1 µM
Sequence (P05177 whole entry, looked up): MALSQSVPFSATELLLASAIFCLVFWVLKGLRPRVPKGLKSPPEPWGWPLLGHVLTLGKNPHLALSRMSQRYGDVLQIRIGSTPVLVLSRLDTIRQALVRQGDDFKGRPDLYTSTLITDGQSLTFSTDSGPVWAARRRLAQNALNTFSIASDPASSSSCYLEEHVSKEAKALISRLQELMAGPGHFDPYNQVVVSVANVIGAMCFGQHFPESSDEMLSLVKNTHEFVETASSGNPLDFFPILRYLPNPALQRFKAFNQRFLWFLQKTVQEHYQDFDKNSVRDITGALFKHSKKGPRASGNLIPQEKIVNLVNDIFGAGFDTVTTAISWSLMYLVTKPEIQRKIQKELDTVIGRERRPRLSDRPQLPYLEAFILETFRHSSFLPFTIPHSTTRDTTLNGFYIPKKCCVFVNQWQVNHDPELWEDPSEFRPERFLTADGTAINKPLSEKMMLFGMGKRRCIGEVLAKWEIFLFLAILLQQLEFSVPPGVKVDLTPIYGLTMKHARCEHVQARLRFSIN
On the % scale 0 is the no-effect control and ±100 the full control effect.

| SMILES | AC50 | activity, negative = inhibition |
| --- | --- | --- |
| CC(c1ccc(Cl)cc1)n1c(-c2ccc3ccccc3n2)n[nH]c1=S (stereo not given) | 11.2 µM (active) |  |
| CCCN(C(=O)Cc1nc(N)n[nH]1)C1(C(=O)Nc2ccccc2C)CCCCC1 | inactive |  |
| CC(=O)Nc1ccc(Cc2ccc3[nH]c(=O)cc(C)c3c2)cc1 |  | -17% [at 11.4 µM] |
| FC(F)(F)c1nc(N2CCCC2)ncc1-c1nnnn1-c1ccccc1 | inactive |  |
| CCCCN(C)CCCNC(=O)CCn1nc(-c2ccccc2)ccc1=O | inactive |  |
| N#C/C(=C\NC(=S)c1ccncc1)c1nc2ccccc2s1 | 3.16 µM (active) |  |
| C=CCn1c(=O)c(C(=O)NCCN(CC)CC)c(O)c2ccccc21 | 1.41 µM (active) |  |
| COc1ccc(CNc2ncncc2-c2ccccc2C)c(OC)c1 | 10 µM (active) |  |
| CC12CCC(C(=O)Nc3ccccc3Br)(C/C1=N\O)C2(C)C (stereo not given) | inactive |  |
| CC(C)C(=O)Nc1ccc(C(=O)NNC(=O)CCCOc2ccc(Cl)cc2Cl)cc1 | inactive |  |
| Cn1c(=O)c(-c2ccc(F)cc2)nc2cnc(Oc3ccccc3)nc21 | 0.316 µM (active) |  |
| O=C(CCCN1C(=O)c2cccc3cccc(c23)C1=O)N1CCc2ccccc2C1 | 6.31 µM (active) |  |
| CCn1cc(C(=O)N/N=C(/C)c2ccc(F)cc2)c(=O)c2cc(F)c(N3CCCC3)cc21 | inactive |  |
| Cc1nc(SCC(=O)Nc2c(C)nn(C)c2C)c2cnn(-c3ccccc3)c2n1 | inactive |  |
| COc1cc(C(=O)NCCC(C)C)c([N+](=O)[O-])cc1OC | inactive |  |
| Cc1ccnc(NS(=O)(=O)c2ccc(N)cc2)n1 | inactive |  |
| OCc1ccc(-c2nn(Cc3ccccc3)c3ccccc23)o1 | 1.58 µM (active) |  |
| CC(=O)c1cn(CC(=O)Nc2c(C)cccc2C)c2ccccc12 | inactive |  |
| Cc1ccc(S(=O)(=O)N[C@H](CO)C(=O)O)cc1 |  | -12% [at 11.4 µM] |
| O=C1C(Cl)=C(Nc2ccc(S(=O)(=O)Nc3ccccn3)cc2)C(=O)c2ccccc21 | 3.16 µM (active) |  |
| CCOC(=O)NNc1nncc2ccccc12 | 5.01 µM (active) |  |
| COc1ccc(C(=S)Nc2ccccc2)cc1 | 0.631 µM (active) |  |
| COc1c2c(nc3ccccc13)O[C@H]([C@@](C)(O)CO)C2 | 12.6 µM (active) |  |
| Cc1nn(C)c(C(=O)NNC(=S)Nc2ccc(Cl)cc2)c1[N+](=O)[O-] | inactive |  |

| SMILES | AC50 | activity, negative = inhibition |
| --- | --- | --- |
| O=C(c1cc(C(F)(F)F)cc(C(F)(F)F)c1)N1CCC2(CC1)CCN(c1ncccn1)CC2 | inactive |  |
| COc1cc2nc(N(C)CCCNC(=O)[C@@H]3CCCO3)nc(N)c2cc1OC | inactive |  |
| CN1C[C@H](c2ccccc2)C(O)([C@]2(c3ccccc3)CN(C)C[C@@H](c3ccccc3)C2=O)[C@H](c2ccccc2)C1 (stereo not given in full) |  | -5.45% [at 11.4 µM] |
| O=C(CSc1nnc2c3ccccc3c3ccccc3c2n1)Nc1ccccc1 | 1.12 µM (active) |  |
| OC(CCCN1CCCCC1)(c1ccccc1)c1ccccc1 | inactive |  |
| O=C(CC(=O)NN=C1CCCC1)NCCc1ccccc1 | inactive |  |
| CC(C)(C)C(=O)Nc1cccc(-c2nc3ccccc3c(=O)o2)c1 | 11.2 µM (active) |  |
| N#CC(c1ccc(Cl)cc1)(c1ncc(C(F)(F)F)cc1Cl)N1CCOCC1 (stereo not given) | inactive |  |
| Cc1ccc(CN2C(=O)CCC2C(=O)NCc2cccnc2)cc1 (stereo not given) | inactive |  |
| c1ccc2c(-n3ccnc3)nc(-c3ccoc3)nc2c1 | 0.501 µM (active) |  |
| CCCN(CCC)CCc1cccc2c1CC(=O)N2 | inactive |  |
| CC(NC(=O)C1(C)CC1(Br)Br)C(C)(C)C (stereo not given) | inactive |  |
| Cc1ccc(NC(=O)Cn2nc([N+](=O)[O-])c(Br)c2C)cc1C | 12.6 µM (active) |  |
| COc1cccc(CN2C(=O)N(C(C)C)C(N(O)C(=O)NC(C)C)C2(C)C)c1OC (stereo not given) | inactive |  |
| CC(N)=NCc1cccc(CN)c1 | inactive |  |
| N#CC(=C(/N)Sc1ccccc1N)/C(C#N)=C(/N)Sc1ccccc1N | 12.6 µM (active) |  |
| CCOC(=O)c1c2ccc(OCC(=O)N/N=C/c3ccc(Cl)cc3)cc2n2ccccc12 | 3.16 µM (active) |  |
| CC1(C)CC(NC(=O)c2ccc3c(c2)OCO3)CC(C)(C)N1 | inactive |  |
| Cc1onc(-c2ccccc2Cl)c1C(=O)NCC(=O)O | inactive |  |
| C[N+](C)(C)CCCCCCCCCC[N+](C)(C)C | inactive |  |
| Cc1nc2cnc(Oc3ccccc3)nc2n(C2CC2)c1=O | 10 µM (active) |  |
| CCn1c(CSCc2ccc(C)cc2)nnc1SCC(=O)NCc1ccccc1 | inactive |  |
| CC(=O)N[C@H]1[C@@H](O[C@@H](C)C(=O)O)[C@H](O)[C@H](CO)O[C@@H]1O | inactive |  |
| Cc1cc(C)cc(N(C(=O)c2ccccn2)C(C(=O)NC2CCCCC2)c2cccs2)c1 (stereo not given) | inactive |  |

| SMILES | AC50 | activity, negative = inhibition |
| --- | --- | --- |
| O=C(N/N=C/c1cccc([N+](=O)[O-])c1)c1cc2c(ccc3ccccc32)o1 | 0.355 µM (active) |  |
| CC(C)(C)CC(C)(C)c1cc(O)c(O)c(CN2CCCCC2)c1 |  | -0.989% [at 11.4 µM] |
| CCOC(=O)C1CN(S(=O)(=O)c2cccc(C(F)(F)F)c2)c2cc(CC(=O)OC)ccc2O1 (stereo not given) | inactive |  |
| N[C@H](C(=O)N[C@@H]1C(=O)N2C(C(=O)O)=C(Cl)CS[C@@H]12)c1ccccc1 | inactive |  |
| CN1CCC2(CC1)CCN(S(=O)(=O)c1ccccc1)CC2 | inactive |  |
| O=C(CN1CCCC1)N/N=C/c1ccc(-c2cccc(Cl)c2)o1 | 8.91 µM (active) |  |
| COc1ccc(Oc2ncc3nc(-c4cccc(C#N)c4)c(=O)n(Cc4cccc(OC)c4)c3n2)cc1 | inactive |  |
| Fc1ccc(CSc2nnc(-c3cc4c(s3)-c3ccccc3CC4)o2)cc1 | 2.24 µM (active) |  |
| NC1(C(=O)O)C[C@H](C(=O)O)[C@H](C(=O)O)C1 (stereo not given in full) | inactive |  |
| O=[N+]([O-])/C=C\c1cc2ccccc2[nH]1 | 1.26 µM (active) |  |
| CCN1CCc2c(sc(NC(=O)c3ccc(S(=O)(=O)N4CCOCC4)cc3)c2C(=O)OC)C1 | inactive |  |
| Cc1ccc(C(C(=O)NC2CCCCC2)N2CCN(C(=O)c3ccco3)CC2)cc1 (stereo not given) | inactive |  |
| Cc1sc(NC(=O)c2ccccc2)c(C(=O)NCCN(C)C)c1C | 11.2 µM (active) |  |
| CCOc1ccc(-n2c(SCC(=O)Nc3ccc4c(c3)OCCO4)nc3c(c2=O)SCC3)cc1 | inactive |  |
| O=C(N/N=C/C=C/c1ccc([N+](=O)[O-])cc1)c1cccs1 | inactive |  |
| N=C(N)c1ccc(N)cc1 | inactive |  |
| NCCNC(=S)S |  | -13.2% [at 2.29 µM] |
| N#CCSc1nc2cc(C(=O)N3CCCC3)ccc2c(=O)n1Cc1ccccc1 | 15.8 µM (active) |  |
| CCOC(=O)c1c(-c2ccccc2)nc2ccc(Cl)cn12 | 2.51 µM (active) |  |
| Cc1cccc(CNc2ccnc(-c3ccoc3)n2)c1 | 2 µM (active) |  |
| Cc1c(NC(=O)C(C)N2C(=O)c3ccccc3C2=O)c(=O)n(-c2ccccc2)n1C (stereo not given) | inactive |  |
| CN(CC(=O)N1CCN(c2ccccc2)CC1)S(=O)(=O)c1cnc[nH]1 | inactive |  |
| Cc1cccc(NC2=NC(=S)N(c3ccc(C(=O)O)cc3)C23CCCCC3)c1 | inactive |  |
| COc1ccc(C(=O)CCN(C)C)c2ccccc12 | 1.58 µM (active) |  |

| SMILES | AC50 | activity, negative = inhibition |
| --- | --- | --- |
| CCOC(=O)N/N=C1/C[C@@H](O)[C@@H](O)[C@@H]2[C@@H]3C(=O)N(c4cccc(Oc5ccccc5)c4)C(=O)[C@H]3CC[C@H]12 |  | -3.4% [at 11.4 µM] |
| COc1cc2c(cc1NC(=O)c1cc(-c3cccnc3)nc3ccc(C)cc13)oc1ccccc12 | 12.6 µM (active) |  |
| O=C(Nc1ccccn1)c1ccco1 | 11.2 µM (active) |  |
| COc1ccc(NC(=O)CC2C(=O)N(c3cccc(OC)c3)C(=O)N2C2CCCCC2)cc1 (stereo not given) | inactive |  |
| COc1ccc(O[C@H]2C=C[C@@H](c3ccccc3)O[C@H]2COC(=O)N2CCCCC2)cc1 |  | -4.44% [at 11.4 µM] |
| CC(C)Sc1cc(N2CCCC2)nc(-c2ccc(F)cc2)n1 | 0.631 µM (active) |  |
| COC(=O)c1ccc(NC(=O)Cn2nc(-c3ccncc3)nc2SCC(=O)Nc2nccs2)cc1 | 11.2 µM (active) |  |
| CCOC(=O)CCN1C(=O)[C@H]2[C@H]3[C@H](O)[C@H](O)C/C(=N/OCC(C)C)[C@@H]3CC[C@@H]2C1=O |  | -8.45% [at 11.4 µM] |
| CSc1nc(O)c(Cc2ccccc2)c(=O)[nH]1 | inactive |  |
| COC(=O)[C@@H](NC(=O)Nc1ccc(C(C)=O)cc1)C(C)C | inactive |  |
| N#C/C(=C\c1ccc(O)c(O)c1)C(=O)NCCCc1ccccc1 | 12.6 µM (active) |  |
| O=c1c2ccc([N+](=O)[O-])c3cccc(c32)c2nc3ccccc3n12 | 3.55 µM (active) |  |
| CC1(C)C2([N+](=O)[O-])CN3CC1([N+](=O)[O-])CN(C2)C31CCCC1 | inactive |  |
| N#CC(c1ccccn1)(c1ncc(C(F)(F)F)cc1Cl)N1CCOCC1 (stereo not given) | inactive |  |
| O=C(NCC1COc2ccccc2O1)C1CCN(S(=O)(=O)c2cccc3nsnc23)CC1 (stereo not given) | inactive |  |
| COc1ccccc1/C=N/NC(=O)CC(=O)Nc1ccc(Cl)c(Cl)c1 | 1.78 µM (active) |  |
| CCCCNC(=O)CSc1nc2cc(OC)c(OC)cc2c(=O)n1Cc1ccc(OC)cc1 | inactive |  |
| Cc1ccc(-n2c(O)cnc2Nc2nc(C)cc(C)n2)cc1 | 5.01 µM (active) |  |
| CNc1ccc(Br)cc(C(=O)/C=C/c2ccc3c(c2)OCO3)c1=O | 3.16 µM (active) |  |
| O=c1c(-c2cc(F)cc(F)c2)nc2cncnc2n1-c1ccccc1 | 12.6 µM (active) |  |
| CCOC(=O)C1C(=O)NC(C)C1c1ccccc1 (stereo not given) | 12.6 µM (active) |  |
| O=C(c1ccc2c(=O)n(CC3CCCO3)c(=S)[nH]c2c1)N1CCN(c2ccccc2)CC1 (stereo not given) | inactive |  |
| Cn1c(=O)c2c(nc(Cl)n2Cc2ccc(Cl)c(Cl)c2)n(C)c1=O | 12.6 µM (active) |  |
